This note sets out measurements from PubChem BioAssay AID1751 (National Center for Advancing Translational Sciences (NCATS), 2009).

Results filed as inconclusive are left out. Active and inactive are the calls of the source. Calls come from the whole dose curve; as a rule, active = well fitted activation curve with a large enough effect; inconclusive = small, poorly fitted or top-dose-only effect; inactive = no such curve, though single readings can be large or run the other way.

Chain of Pyruvate kinase PKM (Homo sapiens) (P14618 whole entry, looked up, canonical isoform): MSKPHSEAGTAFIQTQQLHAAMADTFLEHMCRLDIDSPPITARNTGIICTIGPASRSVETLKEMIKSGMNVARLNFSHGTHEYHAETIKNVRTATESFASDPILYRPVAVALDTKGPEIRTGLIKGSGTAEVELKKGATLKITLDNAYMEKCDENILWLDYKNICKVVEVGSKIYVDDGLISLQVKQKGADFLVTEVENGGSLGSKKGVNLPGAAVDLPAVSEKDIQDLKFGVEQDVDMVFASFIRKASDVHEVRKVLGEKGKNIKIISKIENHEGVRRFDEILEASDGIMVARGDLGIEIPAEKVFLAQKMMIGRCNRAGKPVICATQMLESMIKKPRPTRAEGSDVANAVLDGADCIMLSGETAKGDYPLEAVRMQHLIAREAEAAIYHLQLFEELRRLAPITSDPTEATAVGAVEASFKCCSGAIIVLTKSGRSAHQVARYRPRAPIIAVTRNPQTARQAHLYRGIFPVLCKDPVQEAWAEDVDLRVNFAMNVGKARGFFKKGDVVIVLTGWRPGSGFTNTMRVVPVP

In the experiment the target is Pyruvate kinase PKM (Homo sapiens) (UniProt P14618). As to the kind of experiment: Confirmation Concentration-Response Assay for Activators of Human Muscle isoform 2 Pyruvate Kinase. The following applies: purified hPK-M2, Kinase-Glo ATP luminescence, 1 h; series mostly up to 57.5 µM. An excerpt:
NIH Chemical Genomics Center [NCGC] Matthew G. Vander Heiden, M.D., Ph.D. [Harvard Medical School, 77 Avenue Louis Pasteur, Boston, MA 02115] MLPCN Grant: 1 R03 MH085679-01 NCGC Assay Overview: Human pyruvate kinase muscle 2 (hPK-M2) enzyme was supplied as a highly purified (>95% pure) preparation from Harvard Medical School and assayed for its ability to generate ATP from ADP using phosphoenolpyruvate (PEP) as a substrate. ATP generation was detected in a coupled reaction by luciferase-mediated luminescence, an ATP-dependent process. Pyruvate kinase substrates, PEP and ADP, were present in the assay at Km and approximately 10-fold below Km respectively. The enzyme was assayed at an intermediate level of activity to screen for both inhibitors and activators.
NCGC Assay Protocol Summary: Three uL of substrate mix (at r.t.) in assay buffer (50 mM Imidazole pH7.2, 50 mM KCl, 7 mM MgCl2, 0.01% Tween 20, 0.05% BSA) was dispensed into white solid bottom 1,536 well microtiter plates so that the final concentrations of substrates in the assay were 0.1 mM ADP and 0.5 mM PEP. 23 nL of compound were delivered by a pin tool and 1 uL of enzyme mix (final concentration of 0.1 nM) in assay buffer (4 degree Celsius) was added. Plates were incubated at room temperature for 1 hour. Two uL of detection mix (Kinase-Glo, Promega; at 4 degree Celsius protected from light) was added and luminescence read by a ViewLux (Perkin Elmer) at 1 second exposure/plate. Data were normalized to the uninhibited (column 3) and AC100 inhibition (no enzyme in column 2). To monitor activation, the first column contained a titration of the activator, NCGC00031955-03 (16-point 1:2 dilutions in duplicate starting at 57 uM) and the first 16 rows of column 4 contained 57 uM of NCGC00031955-03.
On the technique in general: Kinase-Glo reads ATP consumption through a luciferase reaction.
Regarding `Cc1cccc(NC(=O)c2cnc3ccccn3c2=O)c1`, the Potency entry was “inactive”. For `O=S(=O)(c1ccc(F)cc1)N1CCN(S(=O)(=O)c2ccc3c(c2)OCCO3)CC1` the value was 56.6 nM (active); for `O=S(=O)(NCCCNS(=O)(=O)c1c(F)cccc1F)c1ccc2c(c1)OCCO2`, 2840 nM (active). As for `Cc1ccc(-c2nnc3ccc(SC(C)C(=O)O)nn23)cc1` (stereo not given), the entry is “inactive”; as for `Cc1cc2c(s1)c1cnn(Cc3ccc(C(F)(F)F)cc3)c(=O)c1n2C`, 318 nM (active); as for `COc1cccc(S(=O)(=O)N2CCN(S(=O)(=O)c3ccc4c(c3)OCCO4)CC2)c1`, 63.5 nM (active). As for `O=S(=O)(NCCCCNS(=O)(=O)c1c(F)cccc1F)c1ccc2c(c1)OCCO2`, the Potency was 5050 nM (active).

In the case of `O=S(=O)(c1ccc2c(c1)OCCO2)N1CCN(S(=O)(=O)c2c(F)cccc2F)CC1`, the Potency was 35.7 nM (active). With `Cn1c2cc(S(C)=O)sc2c2cnn(Cc3ccccc3F)c(=O)c21` (stereo not given), the Potency is 16 nM (active). For `Cc1cc2c(s1)c1cnn(Cc3ccccc3F)c(=O)c1n2C(C)C` the value was “inactive”. As for `O=C1CN(S(=O)(=O)c2ccc3c(c2)OCCO3)CCN1S(=O)(=O)c1c(F)cccc1F`, the figure is 2250 nM (active); as for `COc1ccc(S(=O)(=O)N2CCN(S(=O)(=O)c3ccc4c(c3)OCCO4)CC2)cc1`, 80 nM (active); as for `O=S(=O)(c1ccc2c(c1)OCCO2)C1CCN(S(=O)(=O)c2c(F)cccc2F)CC1`, 713 nM (active). For `COc1ccc(S(=O)(=O)N2CCN(S(=O)(=O)c3ccc(OC)cc3)CC2)cc1` the value was 142 nM (active). In the case of `Cc1nc2ccc(S(=O)(=O)N3CCN(S(=O)(=O)c4c(F)cccc4F)CC3)cc2s1`, the Potency was 63.5 nM (active). Regarding `Cc1cc2c(s1)c1cnn(Cc3ccc(C(C)C)cc3)c(=O)c1n2C`, the Potency is 63.5 nM (active).

For `O=S(=O)(NCC1CN(S(=O)(=O)c2ccc3c(c2)OCCO3)C1)c1c(F)cccc1F`, the Potency was 4010 nM (active). As for `Nc1cccc(-c2cn3cc(C(F)(F)F)cc(Cl)c3n2)c1`, the entry is “inactive”; as for `Cc1cc2c(s1)c1cnn(Cc3ccc(C)c(F)c3F)c(=O)c1n2C`, 56.6 nM (active). For the compound `Cc1cc2c(s1)c1cnn(Cc3cccc(Cl)c3)c(=O)c1n2C`, the Potency was 101 nM (active). As for `Cc1cc2c(s1)c1cnn(Cc3ccc(Cl)cc3)c(=O)c1n2C`, the figure is 201 nM (active). Consider `C[C@H]1CN(S(=O)(=O)c2ccc3c(c2)OCCO3)CCN1S(=O)(=O)c1c(F)cccc1F`, for which the Potency was 8970 nM (active). As for `Cc1sc2ncnc(OCC(=O)N3CCN(S(=O)(=O)c4ccc(Cl)cc4)CC3)c2c1C`, the entry is “inactive”; as for `O=C1NC(=S)S/C1=C1\Sc2ccccc2N1CCCS(=O)(=O)O`, “inactive”; as for `COc1ccc2nc3sc(C(=O)NCc4cccs4)c(N)c3cc2c1`, “inactive”. As for `O=S(=O)(c1ccc2c(c1)OCCO2)N1CCN(S(=O)(=O)c2ccc3c(c2)OCCO3)CC1`, the figure is 179 nM (active); as for `O=S(=O)(c1ccc2ccccc2c1)N1CCN(S(=O)(=O)c2c(F)cccc2F)CC1`, 56.6 nM (active); as for `COc1cc(F)c(S(=O)(=O)N2CCN(S(=O)(=O)c3ccc4c(c3)OCCO4)CC2)c(F)c1`, 17.9 nM (active). For `CCCc1cc(F)c(S(=O)(=O)N2CCN(S(=O)(=O)c3ccc4c(c3)OCCO4)CC2)cc1F` the value was 800 nM (active); for `Cn1c2ccsc2c2ncn(Cc3ccccc3F)c(=O)c21`, 17900 nM (active); for `CCOC(=O)CSc1nc2cc(OC)ccc2cc1C#N`, “inactive”. For the compound `O=S(=O)(c1ccc2c(c1)OCCO2)N1CCN(S(=O)(=O)c2c(F)ccc(O)c2F)CC1`, the Potency was 31.8 nM (active).

For `Cc1cc2c(s1)c1cnn(Cc3ccc(F)cc3F)c(=O)c1n2C`, the Potency was 25.3 nM (active). For `O=S(=O)(c1ccc2c(c1)OCCO2)N1CCN(S(=O)(=O)c2ccccn2)CC1` the value was 505 nM (active); for `Cc1cc2[nH]c3c(=O)n(Cc4ccccc4F)ncc3c2s1`, “inactive”; for `O=S(=O)(NCCCCCNS(=O)(=O)c1c(F)cccc1F)c1ccc2c(c1)OCCO2`, 2010 nM (active).

As to `Cc1cc2c(s1)c1cnn(Cc3cccc(Cn4ncc5c6sc(C)cc6n(C)c5c4=O)c3F)c(=O)c1n2C`, the Potency was 16000 nM (active).

As for `O=S(=O)(c1ccc2c(c1)OCCCO2)N1CCN(S(=O)(=O)c2c(F)cccc2F)CC1`, the Potency was 80 nM (active).

In the case of `Cc1cc2c(s1)c1cnn(Cc3ccccc3Cl)c(=O)c1n2C`, the Potency is 113 nM (active). As for `O=S(=O)(c1ccc2c(c1)OCO2)N1CCN(S(=O)(=O)c2c(F)cccc2F)CC1`, the figure is 127 nM (active).
